# Assay results reported in the antibiotic and cytotoxicity screens of Wong et al. (2023).
# About 3,300 (8.5%) of roughly 39,000 compounds were called active. This excerpt belongs to a sample that is enriched for actives.
# Test system: HepG2
# Experiment: cytotoxicity call (relative viability < 0.9)
# Conditions: 10 µM
row,Structure (SMILES),cytotoxicity call
1,COc1ccc2c3c([nH]c2c1)[C@H](CO)N(Cc1cc(ccc1F)F)C[C@]13CCN(CC1)C(=O)CN(C)C,inactive
2,C[C@H]1CN([C@@H](C)CO)C(=O)Cc2cc(NC(=O)Cn3cnnn3)ccc2O[C@@H]1CN(C)S(=O)(=O)c1ccc(F)cc1,inactive
3,COc1ccc(CN(C)C[C@H]2OCCCC[C@H](C)Oc3ccc(NC(=O)Nc4cccc5ccccc45)cc3C(=O)N([C@@H](C)CO)C[C@@H]2C)cc1,inactive
4,C[C@@H]1CCCCO[C@@H](CN(C)S(=O)(=O)c2ccccc2)[C@H](C)CN([C@H](C)CO)C(=O)c2cc(NS(=O)(=O)c3ccc(Cl)cc3)ccc2O1,inactive
5,C[C@@H]1CN([C@H](C)CO)C(=O)c2cc(NC(=O)C3CC3)ccc2O[C@@H]1CN(C)C(=O)Nc1ccc2c(c1)OCO2,inactive
6,COc1cc2c(cc1OC)C(=O)OC2,inactive
7,CC(C)NC(=O)Nc1ccc2c(c1)C(=O)N([C@H](C)CO)C[C@@H](C)[C@H](CN(C)S(C)(=O)=O)OCCCC[C@H](C)O2,inactive
8,C[C@H]1CN([C@@H](C)CO)C(=O)Cc2cc(NS(C)(=O)=O)ccc2O[C@@H]1CN(C)C(=O)Nc1ccccc1,inactive
9,CCCCCN1CC=C[C@@]23O[C@@H]4C=CCOC(=O)[C@@H]4[C@H]2C(=O)N(CCCO)[C@@H]3C1=O,inactive
10,C[C@@H]1CCCCO[C@@H](CN(C)Cc2ccncc2)[C@@H](C)CN([C@@H](C)CO)C(=O)c2cc(NC(=O)Nc3ccc(C(F)(F)F)cc3)ccc2O1,inactive
11,CC(C)NC(=O)N(C)C[C@@H]1Oc2c(NS(=O)(=O)c3cn(C)cn3)cccc2C(=O)N([C@H](C)CO)C[C@H]1C,inactive
12,C[C@H]1CCCCO[C@H](CN(C)C(=O)Nc2ccc3c(c2)OCO3)[C@@H](C)CN([C@@H](C)CO)C(=O)c2cc(NC(=O)C3CCCCC3)ccc2O1,inactive
13,CNCCC(Oc1ccccc1C)c1ccccc1.Cl (stereo not given),inactive
14,C[C@H](CO)N1C[C@H](C)[C@H](CN(C)Cc2ccc(C(F)(F)F)cc2)Oc2ccc(NC(=O)Nc3ccccc3)cc2C1=O,active
15,C[C@@H]1CCCCO[C@H](CN(C)S(=O)(=O)c2cccs2)[C@@H](C)CN([C@H](C)CO)C(=O)c2cc(NC(=O)Cc3ccccc3)ccc2O1,inactive
16,O=C(O)c1n[nH]c2c1CCCC2,inactive
17,C[C@H](CO)N1C[C@H](C)[C@H](CN(C)Cc2ccc(-c3ccccc3)cc2)Oc2ccc(NS(=O)(=O)c3ccc(F)cc3)cc2CC1=O,active
18,C[C@H](CO)N1C[C@H](C)[C@H](CN(C)Cc2ccccc2)OCCCC[C@H](C)Oc2ccc(NC(=O)Nc3ccc(C(F)(F)F)cc3)cc2C1=O,active
19,Cc1noc(C)c1NC(=O)N(C)C[C@H]1Oc2ccc(NS(=O)(=O)c3cn(C)cn3)cc2CC(=O)N([C@H](C)CO)C[C@@H]1C,inactive
20,C[C@@H]1CN([C@@H](C)CO)C(=O)Cc2cc(NS(=O)(=O)c3ccc(Cl)cc3)ccc2O[C@H]1CN(C)Cc1ccc(Oc2ccccc2)cc1,active
21,COc1ccc(CN(C)C[C@@H]2OCCCC[C@@H](C)Oc3ccc(NC(=O)Nc4ccc(C(F)(F)F)cc4)cc3C(=O)N([C@@H](C)CO)C[C@@H]2C)cc1,active
22,C[C@H]1CN([C@@H](C)CO)C(=O)Cc2cc(NS(=O)(=O)c3ccc(Cl)cc3)ccc2O[C@H]1CN(C)Cc1ccc(-c2ccccc2)cc1,active

row,Structure (SMILES),cytotoxicity call
1,Cc1n[nH]c(N/N=C/c2ccccn2)nc1=O,active
2,NC(=O)CC[C@H]1CCCNC1,inactive
3,C[C@H]1CN([C@@H](C)CO)C(=O)c2cc(C#Cc3cccnc3)cnc2O[C@@H]1CN(C)S(=O)(=O)c1ccccc1F,inactive
4,O=C(/C=C/c1ccc(O)c(O)c1)O[C@@H]1C[C@](O)(C(=O)O)C[C@@H](O)[C@H]1O,inactive
5,COc1ccc(S(=O)(=O)Nc2cccc3c2O[C@H](CN(C)CC2CC2)[C@@H](C)CN([C@H](C)CO)C3=O)cc1,inactive
6,CN(C)CC(=O)N[C@H]1CC[C@@H](CCn2cc(CN(C)C)nn2)O[C@H]1CO,inactive
7,COc1ccc(C(=O)Nc2ccc3c(c2)C(=O)N(C)[C@H]2CC[C@H](CC(=O)NCC4CC4)O[C@@H]2CO3)cc1,inactive
8,C[C@H]1CCCCO[C@@H](CN(C)C(=O)Nc2ccc(C(F)(F)F)cc2)[C@@H](C)CN([C@@H](C)CO)C(=O)c2cc(NS(=O)(=O)c3ccc(F)cc3)ccc2O1,inactive
9,C[C@@H]1CCCCO[C@@H](CN(C)Cc2ccc3c(c2)OCO3)[C@@H](C)CN([C@H](C)CO)C(=O)c2cc(NC(=O)Nc3ccc4c(c3)OCO4)ccc2O1,inactive
10,C[C@@H]1CN([C@H](C)CO)C(=O)Cc2cc(NC(=O)C3CC3)ccc2O[C@H]1CN(C)Cc1ccc2c(c1)OCO2,inactive
11,COc1ccc(S(=O)(=O)N[C@@H]2CC[C@@H](CC(=O)N3CCN(c4ccccc4)CC3)O[C@@H]2CO)cc1,inactive
12,C[C@@H]1CN([C@H](C)CO)C(=O)c2cc(NC(=O)C3CCCCC3)ccc2O[C@@H](C)CCCCO[C@@H]1CN(C)S(=O)(=O)c1ccc(F)cc1,inactive
13,COC(=O)C(CC#Cc1ccc2c(c1)[C@]1(C(=O)N2)[C@H](c2ccc(OCCO)cc2)N2[C@H](c3ccccc3)[C@H](c3ccccc3)OC(=O)[C@H]2[C@@H]1C(=O)Nc1nc2ccccc2s1)C(=O)OC,inactive
14,Nc1ncnc2c1ncn2CCN1CCCCC1,inactive
15,O=C(O)c1cc(O)ccc1O [listing 1 of 2 here],inactive
16,Cc1cc(C(=O)Nc2cccc3c2O[C@@H](CN(C)C(=O)Nc2c(C)noc2C)[C@@H](C)CN([C@@H](C)CO)C3=O)n(C)n1,inactive
17,O=C(O)c1cc(O)ccc1O [listing 2 of 2 here],inactive
18,C[C@@H]1CN([C@H](C)CO)C(=O)c2cc(NS(=O)(=O)c3cn(C)cn3)ccc2O[C@H]1CN(C)C(=O)NC1CCCCC1,inactive
19,C[C@@H]1CN([C@H](C)CO)C(=O)c2cccc(NC(=O)Nc3ccc(C(F)(F)F)cc3)c2O[C@@H]1CN(C)C(=O)Nc1ccc2c(c1)OCO2,inactive
20,O=C(C[C@H]1CC[C@H]2[C@@H](COC[C@@H](O)CN2C(=O)c2cccnc2)O1)NCC1CC1,inactive
21,COc1ccc(S(=O)(=O)N(C)C[C@@H]2Oc3ccc(NS(=O)(=O)c4ccc(C)cc4)cc3C(=O)N([C@H](C)CO)C[C@H]2C)cc1,inactive
